system: VDR homodimer (NR concentration 270 nM); assay: PBM binding z-score (relative to random genomic background probes); higher = stronger binding; sequences stand for … in GC…GCGATTGACAGCGTAGAATGAAGG
How it was run: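 For binding z-scores, the reference was random background probes on custom Agilent 4×180K protein-binding microarrays. These arrays were incubated 1 h with ligand-free nuclear receptor dimers in PBS pH 7.4, 2% milk, 0.02% Triton X-100, 1 mM DTT, 0.2 mg/mL BSA and 0.4 mg/ml salmon testes DNA. Fluorescence was scanned after antibody detection of each partner (one per run) and regression-normalized.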

Sequence | PBM binding z-score
CGAACTAGGTTAAGGACAGTGAATCTCCGCACGC | -0.012
CATACAGGGTCAGCTAGGCGAGAGTAGGGACGGC | 0.943
ACAGACAGGTGATGTAGGTAACTCAGGCTATCAT | -0.512
TGAATGAGGTTATAAGATCAGGTAACGTTGCAAA | 0.507
TCTCGGAGGACACGAAAGGTCAGAGCTCGACATC | 0.918
TCTCGGAGGACACGAAGGTCAGAGCATTCCAGAG | 1.04
ATATGTAGGTTAAGGATCATTCAGGTTGGTTCGC | 1.16
CAAACTAGGTCAAGAGGTAAAAGTCCGCTTCCCG | 0.657
TCTCGGCGGACACGAAAGGTCAGAGCTCGACATC | 0.543
AGAACGAGGGCAATGAGTTGATATCACGGGTGGC | 2.71
CCTACTGGGCCATTCAGACGTCATTGATCATATG | -0.378
TTACCAAGGTGAGCTGAGTTCGTTGATCCAACTC | 3.63
TCTTGTAGATCAAAGGTTAAGAACGCCGAAGCCT | 0.13
TCTCGGAGGACACGAAGGTCAGACCTTTCCAGAG | 1.44
ATCTCTAGGGAAAAGTTCAGTGAATCCCGAGGAT | 1.22
CCTAGGAGGACAACAGGAGGTCAGAGCTGCCAGA | 1.4
CCGACTGGGGCCGAAAGGTTACCATACCATCCGG | -0.349
CAAACTAGGTGAAGAGGTCAAAGTCCGCTTCCCG | 3.38
CCGACTGGGGCATAAGGTCACCATAAGCCAGCCC | 1.77
CCTGGTTGGTCAAGGTCACACACGCTATAGGTAC | 3.51

Sequence | PBM binding z-score
AATACAGGGTCACTAGGCCAGGGTAGGTACGAAT | 2.71
GCTGCTAGGTCAGGTTGGTCAGCGAACGGGTACG | 0.896
CAAACTAGGTCAAGAGGTCAAAGTACGCTTCCCG | 4.76
AGAATGAGGTTATTAAGATCAGGTAATTGCGGTC | 1.13
TATCCTAGGTCATTGGGCCAGTATAGTACGCATC | 1.65
TCTATTAGATGATTAGGGCAACCGAAACAGCGGA | 0.272
ATCTCTAGGTCAGACTCAGTTCAGTGAAGAACGC | 2.32
CGTCCAAGGTCGGCAGGTCAGTGAAAGCGACGTG | 0.171
TGAATGAGGTTAAAGAGCAGGGAACGTGGCGTCG | 0.665
CCTGGCAGGCCAATCTGGGTCACTCAAGGCTTGA | -0.15
CCTTACGGGTCATTGACAGGTTATAGCATTTGGA | 1.67
AGAATGAGTTTAAGATCAGGGAAACAGAATACAT | 2.06
CCTACTGGGCCATTCAGAGGTAATTGATCATATG | -0.114
TCTGCTAGGTCAGTTGGTCAGCTATCGAGCTGCC | -0.608
CCTACTGGGCTATCAGGTCATTGATATCAACGTT | 1.01
CAAACTGGGTCAAGAGGTCAAAGTCCGCTTCCCG | 4.76
CGTCCACGGTCAGCAGGTCAGTGAAAGCGACGTG | -0.234
TCTTGTAGATCAAATGTTAAGAAAGCCGAAGCCT | -0.522
GCTGCTAGGTCAACTGATGGTCCGCTAAAGCTCG | 0.106
CCGATTGGGGCAGAAAGGTTACCATACCATCCGG | -0.225
